Screens (PubChem)
TGFb inhibitor: qHTS for Inhibitors of TGF-b | HepG2 CAGA-GFP TGF-b/SMAD3 reporter, GFP fluorescence, 18 h; TGF-beta stimulated, 500 pg/mL final | Potency, µM (highest dose often 46.1 µM), for inactives: at the highest dose activity, negative = inhibition, actives largely listed as inhibitors | 1.2% of 410,000 active | AID 588855, 2011; note: % is set by controls: 0 for no effect and ±100 for the full control effect; nearly all actives have a fitted effect of over 65% in size
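Cell-based qHTS in HEPG2 carrying a CAGA-GFP Smad reporter; compounds added before 500 pg/mL final TGF-beta, 18 h incubation at 37 degrees C, GFP fluorescence quantified per cell by imaging cytometry.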
TDP1 cell noCPT: qHTS for Inhibitors of human tyrosyl-DNA phosphodiesterase 1 (TDP1): qHTS in cells in absence of CPT; DT40 Tdp1-/- hTDP1 cells, no CPT, ATP luminescence, 48 h; Potency, µM (top dose mostly 46.2 µM), for the others: at the top dose activity change, negative = growth inhibition, usual class: inhibitors; 15% of 420,000 active; AID 686978, 2013; note: % is set by controls: 0 for no effect and ±100 for the full control effect; nearly all actives have a fitted effect of over 55% in size
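Seeded 400 DT40-hTDP1 cells/well (vehicle DMSO, no 20 nM CPT); pinned compounds; ≥48 hr at 37 °C; CellTiter-Glo luminescence as viability measure.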
HepG2 viability: qHTS for Inhibitors of TGF-b: Cytotox Counterscreen; HepG2 CAGA-GFP viability, ATP luminescence, 18 h; Potency, µM (doses to about 46.1 µM), inactives show top-dose activity change, negative = cytotoxicity, actives largely listed as cytotoxic; 0.76% of 410,000 active
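CellTiter-Glo luminescence gave cytotoxicity after 18 hours at 37 degrees C. The cells were HepG2 CAGA-GFP in 1% FBS DMEM, stimulated with 500 pg/mL TGF-beta after compound addition. %Activity was normalised to no-cell wells (complete cell-killing) and DMSO (no toxicity), and curves were fitted and classified.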
DT40 TDP1 CPT: qHTS for Inhibitors of human tyrosyl-DNA phosphodiesterase 1 (TDP1): qHTS in cells in presence of CPT; AID 686979, 2013; 12% of 420,000 active; Potency, µM (titrated, usually from 46.2 µM), for the others: at the top dose activity change, negative = growth inhibition, hits mostly inhibitors; chicken DT40 Tdp1-/-;hTDP1 cells + 20 nM CPT, ATP luminescence, 48 h; note: % is set by controls: 0 for no effect and ±100 for the full control effect; nearly all actives have a fitted effect of over 55% in size
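Chicken DT40 Tdp1-/- cells complemented with human TDP1, 400 cells/well, exposed to compounds plus 20 nM camptothecin for at least 48 h at 37 C; viability read as ATP content by CellTiter-Glo luminescence.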
S2 tox: Viability Counterscreen for Primary qHTS for Inhibitors of ATXN expression. S2 cells (HEK-293 line with an ATXN2-luciferase reporter) viability, CellTiter-Fluor protease fluorescence, 24 h. AID 651635, 2014. Potency, µM (titrated, usually from 56.7 µM), most hits filed as cytotoxic. 0.49% of 400,000 active; note: nearly all actives have a fitted effect of over 40% in size
ATXN2 expr inh: Primary qHTS for Inhibitors of ATXN expression; HEK-293 ATXN2-luciferase reporter, luminescence, 24 h; Potency, µM (titrated, usually from 57 µM), for the others: at the top dose activity change, negative = inhibition, most hits filed as inhibitors; 0.72% of 360,000 active; AID 1745845, 2022; note: % is set by controls: 0 for no effect and ±100 for the full control effect; nearly all actives have a fitted effect of over 55% in size
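qHTS (up to 57 uM final) was run with 24 h compound exposure of reporter cells at 37 °C. Each well was multiplexed: SteadyGlo luminescence measured ATXN2-luciferase expression after a fluorogenic Gly-Phe-AFC viability readout (25 uM final).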
The depositor's hits bear a star; i = inactive; ? = inconclusive; · = not tested or not shown; [ ] = remark or other dose. Most compounds without a hit are left out; they make up all but 17% or so of the library. Calls come from the whole dose curve; as a rule, active = well fitted curve in the direction sought with a large enough effect; inconclusive = small, poorly fitted or top-dose-only effect, or another doubt; inactive = no such curve, though single readings can be large; an effect the other way counts as inactive or inconclusive. Potency is the fitted concentration of half-maximal effect.

SMILES | TGFb inhibitor | TDP1 cell noCPT | HepG2 viability | DT40 TDP1 CPT | S2 tox | ATXN2 expr inh
O=C1CC(c2ccc(Cl)cc2)CC(=O)N1 | · | · | · | · | i | -1%
COc1ccccc1CNN | 18% | 5.8µM* | -30% | 2.6µM* | i | -4%
O=C(CSc1nc2ccccc2nc1N1CCCC1)Nc1ccc(Cl)cc1 | 2% | 26µM* | -10% | ? | i | 3%
Cc1cc(C)c2c(=O)c3c(oc2c1)C(=O)N(Cc1ccc(F)cc1)C3c1cccc(O)c1 (centres undefined) | ? | 12µM* | -22% | 23µM* | ? | ?
CCc1ccc(N2CN=c3s/c(=C\c4ccccc4)c(=O)n3C2)cc1 | 4% | -2% | -1% | 3% | i | 0%
CCc1ccc(NC(=O)CSc2nc3c(sc4ccccc43)c(=O)n2CCN(CC)CC)cc1 | 0% | 9.2µM* | -6% | 15µM* | i | 2%
CC(C)C1Nc2ccc(S(=O)(=O)N3CCOCC3)cc2NC1=O (centres undefined) | 5% | -13% | -3% | ? | i | 7%
CCCCNC(=O)c1ccccc1Cl | -9% | -19% | 2% | -10% | ? | 17%
COc1ccc(NC(=O)c2cccc(NC(=O)c3ccccc3)c2)cc1 | -11% | ? | -24% | -35% | i | 3%
COc1cc(C(O)c2nc(-c3ccccc3)cs2)ccc1F (centres undefined) | -2% | 6.5µM* | -14% | 7.3µM* | i | 2%
CCOc1ccc(C2OC34CCCCC3C(C#N)(C#N)C2(C#N)C(=N)O4)cc1OC (centres undefined) | 55% | 16µM* | -2% | 13µM* | i | 0%
CC(C)(C)c1cc(NC(=O)C2CCCO2)no1 (centres undefined) | 20% | 3% | 3% | -5% | i | 31%
CSc1nc(C(=O)NCc2nc(-c3cccc(NC(=O)c4ccccn4)c3)oc2C)cs1 | · | ? | · | 10%[9.04 µM] | · | ·
O=C(NCc1ccccc1)/C(=C/c1ccco1)NC(=O)c1ccco1 | -13% | 1% | -17% | -19% | i | -7%
CCOC(=O)c1c(NC(C)=O)sc2c(OCC(O)CNC(C)(C)C)c(Br)ccc12 (centres undefined) | ? | 10µM* | 11µM* | ? | · | ·
CC(Sc1nc(-c2ccccc2)c(-c2ccccc2)[nH]1)C(=O)NCC1CCCO1 (centres undefined) | -3% | 23µM* | 1% | ? | i | ·
COC(=O)c1ccc2nc(-c3ccc(C#N)cc3)c(Cc3cccc(F)c3)n2c1 | -12% | 18µM* | -12% | 15µM* | ? | 12%
CN(Cc1ccccc1)C(=O)Cn1c(=O)c2cccn2c2ccc(F)cc21 | 0% | 6.5µM* | -3% | 23µM* | · | ·
O=C(NCc1ccccc1C(F)(F)F)C1CCC(=O)N(CCCc2ccccc2)C1 (centres undefined) | 0% | 29µM* | -9% | ? | i | -33%
